From the supplement of paper PMC7156485 come the findings set out here.

Values joined by “and” are separate entries in the source; they are usually repeats but may differ in a detail not shown here. Identical values can stand only once. ± gives the standard deviation of the averaged measurements.

What all share (details): concentration: 10 µM; 24 h
Experiment [1] deals with HCC1569. Briefly: cell number relative to DMSO (% of DMSO); higher = more cells (less growth inhibition / toxicity). The procedure, abridged:
(§1)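 Using 384-well plates with 800 cells per well in RPMI plus 10% FBS, HCC1569 and TDF cells were exposed to compounds at 10 µM, in triplicate, for 24 h at 37 °C. Imaging of six fields per well at ×10 followed H1.0 and DAPI staining. The reported quantity, H1.0 nuclear intensity or cell number, is a median of replicates given as percent of the plate control, and HCC1569 values were smoothed for positional effects.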

The test system of experiment [2] is TDF. Described as above. The procedure, abridged: as §1
The test system of experiment [3] is TDF. Put plainly: H1.0 immunofluorescence intensity relative to DMSO (% of DMSO); higher = stronger H1.0 induction, active = 120 or more. The procedure, abridged: as §1
Experiment [4] concerns HCC1569. Briefly: H1.0 immunofluorescence intensity relative to DMSO (% of DMSO); higher = stronger H1.0 induction, active = 140 or more. A digest of the protocol: as §1
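Wherever H1.0 immunofluorescence intensity relative to DMSO is given: TDF is a line of transformed human dermal fibroblasts of mesenchymal origin.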
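Wherever cell number relative to DMSO is given: TDF denotes transformed human dermal fibroblasts of mesenchymal origin.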

As for `CC[N+](CC)(CC)CCOc1cccc(OCC[N+](CC)(CC)CC)c1OCC[N+](CC)(CC)CC.[I-].[I-].[I-]` [Gallamine triethiodide], the results for the cell number in experiment [1] and in experiment [2] were 101 and 99, respectively. The H1.0 immunofluorescence intensity in experiment [3] is 98.8 (inactive); in experiment [4], 123 (inactive).

As for `CC(Cc1ccc(O)c(O)c1)(NN)C(=O)O` (stereo not drawn) [S-(-)-Carbidopa], the results for the cell number in experiment [1] and in experiment [2] were 106 and 112, respectively. In addition, the H1.0 immunofluorescence intensity in experiment [3] is 91.7 (inactive); in experiment [4] it was 90 (inactive).

For the compound `CC1=C(CC(=O)O)c2cc(F)ccc2C1=Cc1ccc(S(C)(=O)=O)cc1` [Sulindac sulfone], the cell number was 104 in experiment [1] and 117 in experiment [2]. Moreover, the H1.0 immunofluorescence intensity in experiment [3] was 100 (inactive); in experiment [4] it was 103 (inactive).

As for `COc1ccc(-c2cc(=S)ss2)cc1` [Anethole-trithione], the cell number turned out to be 102 in experiment [1] and 92.7 in experiment [2]. Also, the H1.0 immunofluorescence intensity in experiment [3] is 96.7 (inactive); in experiment [4], 103 (inactive).

Regarding `O=C(O)Cc1sc(-c2ccccc2)nc1-c1ccc(Cl)cc1` [Fentiazac], the cell number was 91.8 in experiment [1] and 107 in experiment [2]. For the same compound, the H1.0 immunofluorescence intensity is 89.6 (inactive) in experiment [3] and 116 (inactive) in experiment [4].

For `CC(C)NCC(O)COc1cccc2ccccc12` (stereo not given) [Propranolol], the results for the cell number in experiment [1] and in experiment [2] were 102 and 106, respectively. Further, the values for the H1.0 immunofluorescence intensity in experiment [3] and in experiment [4] were 94.7 (inactive) and 108 (inactive), respectively.

Turning to `COc1cc(CNC(=O)CCCCCCC(C)C)ccc1O` [Dihydrocapsaicin], the values for the cell number in experiment [1] and in experiment [2] were 96.7 and 101, respectively. Besides, the H1.0 immunofluorescence intensity in experiment [3] was 91.1 (inactive); in experiment [4] it was 97 (inactive).

In the case of `CC[C@H](NC(=O)c1c(O)c(-c2ccccc2)nc2ccccc12)c1ccccc1`, the cell number in experiment [1] was found to be 101; in experiment [2] it was 98.3. In addition, the figures for the H1.0 immunofluorescence intensity in experiment [3] and in experiment [4] were 97.8 (inactive) and 107 (inactive), respectively.

For `CCCCCC(O)C=CC=CCC=CCCCC(=O)O` (stereo not given), the cell number in experiment [1] is 100; in experiment [2] it was 90.9. The H1.0 immunofluorescence intensity was 97 (inactive) in experiment [3] and 97.1 (inactive) in experiment [4].

`O=C1NC(=O)C(=Cc2cccc(C(F)(F)F)c2)S1` [PIM1/2 Kinase Inhibitor V]: the cell number is 102 in experiment [1] and 103 in experiment [2]. Also, the results for the H1.0 immunofluorescence intensity in experiment [3] and in experiment [4] were 102 (inactive) and 108 (inactive), respectively.

`NCC(O)(CS(=O)(=O)O)c1ccc(Cl)cc1` (stereo not given) [2-Hydroxysaclofen]: the cell number in experiment [1] was 101; in experiment [2], 94.6. Further, the H1.0 immunofluorescence intensity in experiment [3] was 97.7 (inactive); in experiment [4], 93.4 (inactive).

For `CC(=O)OC1C(=O)C2(C)C(O)CC3OCC3(OC(C)=O)C2C(OC(=O)c2ccccc2)C2(O)CC(OC(=O)C(O)C(NC(=O)c3ccccc3)c3ccccc3)C(C)=C1C2(C)C` (stereo not given) [Taxol], the cell number in experiment [1] was found to be 60.2 ± 4.1; in experiment [2], 10.1 ± 1.7. In addition, the H1.0 immunofluorescence intensity in experiment [3] is 174 (active); in experiment [4], 132 (inactive).

In the case of `CC12CCC(=O)C=C1CCC1C2C(=O)CC2(C)C1CCC2(O)C(=O)CO` (stereo not given) [Cortisone], the cell number came to 87.8 in experiment [1] and 82 in experiment [2]. Moreover, the H1.0 immunofluorescence intensity in experiment [3] is 106 (inactive); in experiment [4], 97 (inactive).

For the compound `CNS(=O)(=O)Cc1ccc2[nH]cc(CCN(C)C)c2c1.O=C(O)CCC(=O)O` [Sumatriptan Succinate], the cell number stood at 98 in experiment [1] and 106 in experiment [2]. The H1.0 immunofluorescence intensity in experiment [3] was 90.9 (inactive); in experiment [4], 114 (inactive).

With `CCCCCCCCC=CCCCCCCCC(=O)NCCO` [N-Oleoylethanolamine], the values for the cell number in experiment [1] and in experiment [2] were 99.9 and 108, respectively. Further, the figures for the H1.0 immunofluorescence intensity in experiment [3] and in experiment [4] were 98.4 (inactive) and 115 (inactive), respectively.

Regarding `O=C(O)c1cc([N+](=O)[O-])ccc1NCCCc1ccccc1` [5-Nitro-2-(3-phenylpropylamino)benzoic acid], the cell number in experiment [1] worked out at 105; in experiment [2] it was 102. In addition, the H1.0 immunofluorescence intensity is 91 (inactive) in experiment [3] and 88.1 (inactive) in experiment [4].

Take `C[N+](C)(C)C(Cc1c[nH]c(=S)[nH]1)C(=O)[O-]` (stereo not given) [Ergothioneine]: the results for the cell number in experiment [1] and in experiment [2] were 100 and 103, respectively. In addition, the H1.0 immunofluorescence intensity in experiment [3] was 101 (inactive); in experiment [4] it was 99.9 (inactive).

As to `CC(=O)OCC1OC([S-])C(OC(C)=O)C(OC(C)=O)C1OC(C)=O.CCP(CC)CC.[Au+]` (stereo not given) [Auranofin], the figures for the cell number in experiment [1] and in experiment [2] were 38 and 15.4, respectively. Further, the H1.0 immunofluorescence intensity in experiment [3] is 155 (active); in experiment [4], 146 (active).

For `Cl.NNc1nncc2ccccc12` [Hydralazine hydrochloride], the cell number in experiment [1] came out at 101; in experiment [2] it was 107. Besides, the H1.0 immunofluorescence intensity in experiment [3] was 93.2 (inactive); in experiment [4] it was 92 (inactive).

In the case of `CN(CC=CC#CC(C)(C)C)Cc1cccc2ccccc12` [Terbinafine], the cell number in experiment [1] was 104; in experiment [2] it was 110. Further, the H1.0 immunofluorescence intensity is 99.6 (inactive) in experiment [3] and 104 (inactive) in experiment [4].

As to `Cc1ccc(Nc2nccc(N(C)c3ccc4c(C)n(C)nc4c3)n2)cc1S(N)(=O)=O` [Pazopanib], the figures for the cell number in experiment [1] and in experiment [2] were 74.3 and 100, respectively. Besides, the values for the H1.0 immunofluorescence intensity in experiment [3] and in experiment [4] were 94.6 (inactive) and 156 (active), respectively.

Take `CNC(=O)c1cc2c(cn1)[nH]c1ccccc12` [N-Methyl-beta-carboline-3-carboxamide]: the cell number in experiment [1] amounted to 107; in experiment [2], 111. Further, the results for the H1.0 immunofluorescence intensity in experiment [3] and in experiment [4] were 87.9 (inactive) and 85.2 (inactive), respectively.

Turning to `CC(=O)OCC=C(C)C=CC=C(C)C=CC1=C(C)CCCC1(C)C` [Vitamin A acetate], the cell number in experiment [1] turned out to be 98.7; in experiment [2], 107. In addition, the H1.0 immunofluorescence intensity in experiment [3] is 91.8 (inactive); in experiment [4], 119 (inactive).

Take `CCc1ccc(CCOc2ccc(CC3SC(=O)NC3=O)cc2)nc1` (stereo not given) [Pioglitazone]: the figures for the cell number in experiment [1] and in experiment [2] were 102 and 105, respectively. Besides, the H1.0 immunofluorescence intensity is 94.2 (inactive) in experiment [3] and 102 (inactive) in experiment [4].

With `Cl.O=C(O)C1=CCCN(CCON=C(c2ccccc2)c2ccccc2)C1` [NO-711 hydrochloride], the cell number came out at 100 in experiment [1] and 93.9 in experiment [2]. Further, the H1.0 immunofluorescence intensity in experiment [3] was 94.2 (inactive); in experiment [4] it was 97.9 (inactive).

`Cl.Cl.Fc1ccc(C(c2ccc(F)cc2)N2CCN(CC=Cc3ccccc3)CC2)cc1` [Flunarizine.2HCl]: the cell number came out at 97.6 in experiment [1] and 105 in experiment [2]. The H1.0 immunofluorescence intensity in experiment [3] was 92.2 (inactive); in experiment [4], 112 (inactive).

On to `CCCc1nc(C)c2c(=O)nc(-c3cc(S(=O)(=O)N4CCN(CC)CC4)ccc3OCC)[nH]n12` [Vardenafil], for which the cell number in experiment [1] was 105; in experiment [2] it was 108. Also, the H1.0 immunofluorescence intensity in experiment [3] was 91 (inactive); in experiment [4], 100 (inactive).

Regarding `CCCCCC=CCC(O)C=CC=CCC=CCCCC(=O)O` (stereo not given), the cell number was 105 and 98 in experiment [1]; 95.5 and 90.4 in experiment [2]. For the same compound, the H1.0 immunofluorescence intensity is 92.5 (inactive) and 96.7 (inactive) in experiment [3]; 98.4 (inactive) and 99.8 (inactive) in experiment [4].

On to `CC(C)Cn1c(=O)n(C)c(=O)c2[nH]cnc21` [3-Isobutyl-1-methylxanthine], for which the results for the cell number in experiment [1] and in experiment [2] were 114 and 118, respectively. Besides, the H1.0 immunofluorescence intensity in experiment [3] was 90.5 (inactive); in experiment [4], 88.2 (inactive).

`Cc1cccc(-c2[nH]ncc2-c2ccc3ncccc3n2)n1`: the cell number in experiment [1] worked out at 96.6; in experiment [2] it was 95.3. For the same compound, the H1.0 immunofluorescence intensity was 94.9 (inactive) in experiment [3] and 92.8 (inactive) in experiment [4].

Take `Cn1cnc2cc3c(Nc4cccc(Br)c4)ncnc3cc21`: the cell number in experiment [1] came to 92.4; in experiment [2] it was 114. Also, the H1.0 immunofluorescence intensity in experiment [3] was 79.6 (inactive); in experiment [4] it was 117 (inactive).

With `C=CC[C@H](N)C(=O)O` [L-allylglycine], the cell number in experiment [1] was found to be 101; in experiment [2] it was 99.3. The H1.0 immunofluorescence intensity in experiment [3] was 95.9 (inactive); in experiment [4], 92.4 (inactive).

`CC(C)(C)NCC(O)c1ccc(O)c(CO)c1.CC(C)(C)NCC(O)c1ccc(O)c(CO)c1.O=S(=O)(O)O` (stereo not given) [Salbutamol hemisulfate]: the figures for the cell number in experiment [1] and in experiment [2] were 99.9 and 103, respectively. The H1.0 immunofluorescence intensity in experiment [3] is 84.9 (inactive); in experiment [4], 106 (inactive).

As for `CCCNCC(O)COc1ccccc1C(=O)CCc1ccccc1.Cl` (stereo not given) [Propafenone hydrochloride], the values for the cell number in experiment [1] and in experiment [2] were 95.4 and 103, respectively. For the same compound, the figures for the H1.0 immunofluorescence intensity in experiment [3] and in experiment [4] were 99.2 (inactive) and 102 (inactive), respectively.

`CCCCCC(O)C=CC=CCCCCCCCCCC(=O)O` (stereo not given): the cell number in experiment [1] is 99.4; in experiment [2], 90.3. In addition, the figures for the H1.0 immunofluorescence intensity in experiment [3] and in experiment [4] were 95.7 (inactive) and 96.8 (inactive), respectively.
